Assay results published in the supplement of paper PMC13380429.

Tested on: Vero E6 infected with SARS-CoV-2
Assay: inhibition of SARS-CoV-2 cytopathic effect; higher = more antiviral protection, active = above 15
Settings: 48 h

Measured: inhibition of SARS-CoV-2 cytopathic effect

CCC[C@H](N[C@@H](C)C(=O)N1[C@H](C(=O)O)C[C@@H]2CCCC[C@@H]21)C(=O)O [perindoprilat]
inactive: 1 nM 4.13% | 8.33 nM -0.1% | 100 nM 3.43% | 833.33 nM 0.42% | 10000 nM -3.18%

CC(C)(C)c1nc(-c2cccc(NS(=O)(=O)c3c(F)cccc3F)c2F)c(-c2ccnc(N)n2)s1 [dabrafenib]
inactive: 1 nM -0.66% | 8.33 nM -0.54% | 100 nM 0.25% | 833.33 nM -1.77% | 10000 nM 13.1%

OCCCNc1cc(-c2ccnc(Nc3cccc(Cl)c3)n2)ccn1
inactive: 1 nM 1.32% | 8.33 nM -0.77% | 100 nM 1.6% | 833.33 nM -16.6% | 10000 nM 11.2%

COC(=O)Nc1ccc(-c2nc(N3CCOCC3)c3cnn(C4CCN(Cc5cccnc5)CC4)c3n2)cc1
inactive: 1 nM -4.18% | 8.33 nM -1.95% | 100 nM 3.87% | 833.33 nM -4.82% | 10000 nM -2.6%

N#Cc1cn([C@@H]2O[C@H](CO)[C@@H](O)[C@H]2O)c2ncnc(N)c12 [toyocamycin]
inactive: 1 nM 0.31% | 8.33 nM 2.87% | 100 nM 4.68% | 833.33 nM -0.02% | 10000 nM -0.24%

COc1cc(C(=O)N(CC[C@H]2CCCN2C)C/C(C)=C/c2ccccc2F)cc(OC)c1OC (racemic)
inactive: 1 nM -0.69% | 8.33 nM -1.9% | 100 nM 1.94% | 833.33 nM -0.01% | 10000 nM -1.76%

O=C(O[C@H]1C[N+]2(CCCOc3ccccc3)CCC1CC2)C(O)(c1cccs1)c1cccs1 [aclidinium]
inactive: 1 nM -0.75% | 8.33 nM -1.25% | 100 nM -2.4% | 833.33 nM 1.93% | 10000 nM 1.6%
